Rows were chosen to be rich in hits. Some 6% of all compounds tested hit in one or more screens of this group.
D3 ag = agonists of human D3 dopamine receptor | P35462 | D3R DiscoveRx beta-arrestin cells, luminescence, 90 min | max activation, % | 410,000 compounds, 0.58% hits; in the data active means max activation above about 30%; further: 0% is about no effect
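Agonist-mode cell screen: cells plated at 1500/well and incubated overnight at 37 °C, then exposed to library compounds for 90 min at 37 °C. Detection reagent was added for 30–60 min at room temperature, and luminescence was read.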
D1 ag = activates the human D1 dopamine receptor | AID 504660 | activation, % at 2 µM | 360,000 compounds, 1% hits | HEK293 T-REx D1 cells, calcium flux, agonist mode; in the data active means activation above about 30%; further: 0% is about no effect
Target sequence (P21728 whole entry, looked up): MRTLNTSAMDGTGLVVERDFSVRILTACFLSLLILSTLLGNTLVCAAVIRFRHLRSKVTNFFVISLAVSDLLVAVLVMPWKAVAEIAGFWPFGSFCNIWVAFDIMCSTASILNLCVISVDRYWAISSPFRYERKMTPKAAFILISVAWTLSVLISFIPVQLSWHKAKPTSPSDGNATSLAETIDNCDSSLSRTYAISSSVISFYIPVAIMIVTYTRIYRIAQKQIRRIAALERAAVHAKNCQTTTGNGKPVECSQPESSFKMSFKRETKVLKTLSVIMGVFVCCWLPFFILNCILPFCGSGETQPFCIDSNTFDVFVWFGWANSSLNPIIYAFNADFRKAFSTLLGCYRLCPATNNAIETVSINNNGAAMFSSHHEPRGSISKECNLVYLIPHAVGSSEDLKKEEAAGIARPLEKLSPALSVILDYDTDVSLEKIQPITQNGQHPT
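Agonism was scored from calcium flux recorded over 180 s (1 read/s) after pintool compound addition, following a 10-cycle baseline. Cells were inducible force-coupled HEK293 TREx D1, plated overnight at 30 C and loaded with no-wash calcium dye.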
D3 antag = antagonists of human D3 dopamine receptor | D3R cells, DiscoveRx beta-arrestin luminescence, antagonist mode; hits give low values | max response, negative = inhibition, % | 360,000 compounds, 2.5% hits | AID 652054; in the data active means max response below about -50%; inconclusive means no clear call, values can overlap the other calls; further: on the % scale 0 is the no-effect control and ±100 the full control effect
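Cells plated overnight at 1500 cells/well, then exposed to library compounds with dopamine controls for 90 minutes at 37 degrees C. DiscoveRx reagent added for 30–60 minutes at room temperature; luminescence read, quantitative HTS format.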
D1 antag = blocks dopamine activation of the human D1 receptor. HEK293 TREx D1 cells, calcium flux, dopamine EC80; hits give low values. AID 504652. 360,000 compounds, 3.2% hits. activity change, negative = inhibition, % at 10 µM; in the data active means activity change below about -30%; further: on the % scale 0 is the no-effect control and ±100 the full control effect
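Using tetracycline-induced force-coupled D1 Hek293 cells and a calcium dye, signals were followed for 180 s after compound, then for 180 s after EC80 dopamine, to detect inhibitors.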
Chronic BCR inh = chronic active BCR signaling inhibition. ABC-DLBCL IkBa-CBG/CBR reporter, luminescence ratio, 4 h. AID 493014. Potency, µM (series often up to 46.1 µM), without a hit: at the top dose activity change, negative = inhibition, most hits filed as inhibitors. 340,000 compounds, 0.05% hits; active means well fitted inhibition curve with a large enough effect in the signal ratio, with a control signal flat, not every such curve was filed as active; inconclusive means small, poorly fitted or top-dose-only effect, or effect the other way, or a change in a side signal; the % refers to the signal ratio;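 further: potency means the concentration at half of the fitted maximal effect; plate controls were basal doxycycline-induced cells for no effect and cells given 10 µM MG132 for full effect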
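Concentration-response series (up to 46 uM) were applied to TMD8 dual-reporter cells for 4 h at 37C with doxycycline. Green/red ratio, after filter-overlap correction, defined %Activity; red signal alone was normalised to basal cells and zero luminescence.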
D1 potentiator = human D1 dopamine receptor positive modulation. P21728. HEK293 TREx D1 cells, calcium flux, dopamine EC20 potentiation. potentiation, % at 10 µM. 360,000 compounds, 0.036% hits. AID 504651; in the data active means potentiation above about 30%; further: 0% is about no effect
Active calls of the source: *; ? = inconclusive; . = no result given; ! = not confirmed by another sample.

SMILES | D3 ag | D1 ag | D3 antag | D1 antag | Chronic BCR inh | D1 potentiator
Cc1ccc(Cl)cc1N1CCN(CCCNc2ncnc3onc(-c4ccc(Cl)cc4)c23)CC1 | -7 | 2 | . | -30 | . | -1
CCCCn1c(=O)c(F)cn(Cc2ccc(OC)c([N+](=O)[O-])c2)c1=O | 3 | 75* | 7 | 13 | ? | -5
COc1ccc(NC(=O)CN(C)S(=O)(=O)c2ccc3[nH]c4c(c3c2)CCCC4)cc1Cl | 5 | -1 | . | -14 | . | 6
COc1ccc(N=C2S/C(=C\c3ccc(N4CCOCC4)o3)C(=O)N2CCc2c[nH]c3ccccc23)cc1 | . | 17 | . | -30* | ? | -4
O=C(NCCc1ccccc1)c1ccccc1C(=O)NCCc1ccccc1 | 3 | . | 1 | . | . | .
CN1CCN(c2oc(COc3ccc(-c4ccccc4)cc3)nc2C#N)CC1 | -32 | 21 | -4 | -35* | ? | -10
COc1cc(-c2noc(-c3ccc(NCCc4ccccc4)c([N+](=O)[O-])c3)n2)cc(OC)c1OC | -2 | 17 | . | -21 | . | -4
CC(=N\NC(=O)c1ccccc1)/C(=N/O)C(=O)Nc1ccccc1 | -4 | 6 | -7 | -23 | -17% | -2
CCc1noc(-c2ccc(N(C)Cc3ccc(OC)cc3)c([N+](=O)[O-])c2)n1 | -18 | 14 | . | -9 | . | -1
O=C(CNC(=O)c1ccccc1Br)N/N=C/c1ccccc1O | 4 | 1 | 13 | -3 | 1% | -7
Cc1nc(NC2=NCN(CCc3ccccc3)CN2)nc2ccccc12 | . | 2 | . | -14 | ? | 1
CC(=O)Nc1cccc2c1C(=O)N(c1ccccc1C)C2=O | -3 | 0 | -26 | -5 | -15% | -2
NCCC(=O)[N-][C@@H](Cc1cnc[nH]1)C(=O)O.[Zn] | 10 | . | . | . | . | .
COC(=O)c1ccc(CN2CCCC(C(=O)c3ccccc3OC)C2)cc1 (stereo not given) | -25 | 8 | -51* | 1 | -2% | -3
Cn1cc(CNCc2cn(C)nc2-c2ccc(C3CCCCC3)cc2)cn1 | -3 | 23 | 0 | -38* | ? | -10
Cc1ccc(NC(=O)c2oc3c(c2C)-c2[nH]ncc2CC3)c(Cl)c1 | -18 | 0 | . | -43* | . | 3
COc1ccccc1NC(=O)CSc1nnc(Cc2cccn2C)n1CCc1ccccc1 | -2 | 3 | 5 | -31* | 0% | -7
CC1=C(C(=O)OC2CCCCC2)C(c2ccc(C)o2)C2=C(CCCC2=O)N1 (stereo not given) | 1 | 1 | -50* | -5 | -11% | -9
CCc1ccccc1NC(=O)Cn1nnc(C(=O)Nc2ccc(OC)c(OC)c2)c1N | -3 | 0 | . | 3 | . | -4
COc1ccc(CNC(=O)c2sc(=O)n(Cc3cc(C(C)=O)ccc3OC)c2C)cc1 | 6 | . | 2 | . | . | .
O=C(C1CCCN(S(=O)(=O)c2cccc3nsnc23)C1)N1CCN(c2cccc(Cl)c2)CC1 (stereo not given) | 32* | 3 | . | -13 | . | 0
COc1ccc(N2C(=O)CC(Sc3nnnn3-c3ccc(F)cc3)C2=O)cc1 (stereo not given) | -7 | 6 | -60* | -5 | ? | 1
Cc1ccc2ccc3c(c2n1)NS(=O)(=O)c1ccc(C(F)(F)F)cc1-3 | . | 0 | . | 10 | . | -7
Cc1onc(-c2c(F)cccc2Cl)c1C(=O)NCCO | 1 | 3 | 1 | -6 | 3% | 1
Cn1cc(CN2CCc3sccc3C2)c(-c2ccccc2F)n1 | -19 | 1 | -91* | -5 | ? | 3
SMILES | D3 ag | D1 ag | D3 antag | D1 antag | Chronic BCR inh | D1 potentiator
O=C(NNC(=O)C(c1ccccc1)c1ccccc1)c1ccccn1 | -24 | 4 | -86* | 12 | ? | -1
COc1nc(-c2ccccc2)cc(-c2ccc(OC)c(OC)c2)n1 | 98* | 2 | 55 | 7 | ? | 2
COc1ccc(S(=O)(=O)Nc2ccc(NC(C)=O)cc2)cc1Cl | -3 | 1 | 6 | 2 | 3% | -1
Cc1ccc(CN2CCN(CC(=O)N=Nc3c(O)[nH]c4ccccc34)CC2)cc1 | -17 | 1 | -90* | 5 | ? | -3
O=C(COC(=O)C1CC(=O)N(C2CCCCC2)C1)c1ccc(F)cc1 (stereo not given) | -7 | 7 | -58* | -12 | 0% | -3
O=C(NCCn1cc(SCc2ccccc2Cl)c2ccccc21)c1cccs1 | 2 | 2 | . | 1 | . | -4
CCN(CC)CCNC(=O)c1ccc(NC(=O)c2cc(S(=O)(=O)N3CCCCC3)ccc2C)cc1 | 1 | 0 | -12 | -37* | 5% | 0
O=C(Nc1cccc(F)c1)NC1CCCCC1 | -15 | 20 | -6 | -5 | ? | -3
C=CCn1c(SC(C)CC)nc(O)cc1=O (stereo not given) | -6 | 140* | 14 | -29 | 0% | 6
Cc1noc(C)c1S(=O)(=O)N1CCN(c2ccccc2Cl)CC1 | -12 | 4 | -2 | -19 | 9% | 2
O=C(C1CCN(c2ncnc3c2nc2n3CCCCC2)CC1)N1CCN(c2ccc(F)cc2)CC1 | 48*! | 2 | 0 | -7 | 7% | -8
O=C(NCc1ccccc1)c1nc(S(=O)(=O)Cc2ccccc2)ncc1Cl | 1 | 0 | -78* | -41* | ? | -6
CC(C)(C)OC(=O)CNC(=O)c1[nH]cnc1C(=O)NCCCCCNC(=O)OC(C)(C)C | 55* | 6 | 74 | -9 | ? | -7
Cc1nc(-c2coc3cc(O)c(C)cc3c2=O)cs1 | 0 | -2 | -7 | -51* | ? | -1
O=C(CCCOc1ccc(Cl)cc1Cl)Nc1ccccc1C(=O)O | 6 | 1 | 21 | -10 | 3% | -2
Cn1nnc2c(NCc3c(F)cccc3F)ncnc21 | 2 | -2 | . | . | ? | 0
CN=c1scc(C)n1/N=C/c1ccc(O)cc1 | 5 | 3 | 14 | -2 | ? | -3
COc1cc([C@@H]2[C@H]3CNCC=C3C(C#N)=C(N)C2(C#N)C#N)ccc1OC(C)C | 3 | 3 | 2 | -12 | ? | -2
COc1ccc(CCNC(=O)c2c(O)c3c([nH]c2=O)CCCC3)cc1 | 2 | 2 | -126* | 1 | 3% | -2
c1ccc(CCn2c(SCc3ccccc3)nnc2-c2ccncc2)cc1 | -4 | 35* | 5 | -5 | ? | -3
CCCCCC(=O)N1C[C@@H](n2cc(C3CC3)nn2)[C@H](O)C[C@@H]1c1ccc(OC)cc1 | 1 | . | 5 | . | . | .
CC(CC(=O)N1CCN(c2cccc(Cl)c2)CC1)S(=O)(=O)c1ccc2c(c1)NC(=O)CO2 (stereo not given) | 16 | 10 | 59 | -15 | ? | -6
COc1ccc(NC(=O)c2oc3ccc(S(=O)(=O)N(C)C4CCCCC4)cc3c2C)cc1Cl | 7 | -2 | . | -30* | 2% | 0
CCc1cccc(C)c1NC(=O)CSc1nc2ccccc2n1CC(=O)N(C)C | 1 | 0 | -11 | -35* | 0% | -2
CC(C)N1CCc2c(sc(NC(=O)c3cc(-c4cccs4)nc4ccccc34)c2C(N)=O)C1 | 2 | 83* | 23 | 0 | ? | -4
O=[N+]([O-])c1ccc(/C=N/NC2=NS(=O)(=O)c3ccccc32)cc1 | -20 | 4 | ? | 13 | 1% | 4

Screens as filed in PubChem BioAssay.
